In PubChem BioAssay AID1851 (National Center for Advancing Translational Sciences (NCATS), 2009):
Values joined by “and” are separate entries in the source; they are usually repeats but may differ in a detail not shown here. Equal entries are not always repeated. The whole screen tested about 16,000 compounds, of which about 5,800 (36%) were called active. About 23% were inconclusive and are not listed. Calls come from the whole dose curve; as a rule, active = well fitted curve in the direction sought with a large enough effect; inconclusive = small, poorly fitted or top-dose-only effect, or effect the other way; inactive = no such curve, though single readings can be large or run the other way. The list shows a part of the results. A structure can be active in one record and inactive in another. Square brackets hold non-standard residues; d marks the D form. Peptide text beside a SMILES is read from it. * marks the point of attachment. Cbz = O=C(OCc1ccccc1)*

biological target: Cytochrome P450 2C19 (Homo sapiens) (UniProt P33261); assay: Cytochrome panel assay with activity outcomes; settings: recombinant CYP, pro-luciferin dealkylation, luminescence, p450-cyp2c19; series mostly up to 57.1 µM
Sequence (P33261 whole entry, looked up): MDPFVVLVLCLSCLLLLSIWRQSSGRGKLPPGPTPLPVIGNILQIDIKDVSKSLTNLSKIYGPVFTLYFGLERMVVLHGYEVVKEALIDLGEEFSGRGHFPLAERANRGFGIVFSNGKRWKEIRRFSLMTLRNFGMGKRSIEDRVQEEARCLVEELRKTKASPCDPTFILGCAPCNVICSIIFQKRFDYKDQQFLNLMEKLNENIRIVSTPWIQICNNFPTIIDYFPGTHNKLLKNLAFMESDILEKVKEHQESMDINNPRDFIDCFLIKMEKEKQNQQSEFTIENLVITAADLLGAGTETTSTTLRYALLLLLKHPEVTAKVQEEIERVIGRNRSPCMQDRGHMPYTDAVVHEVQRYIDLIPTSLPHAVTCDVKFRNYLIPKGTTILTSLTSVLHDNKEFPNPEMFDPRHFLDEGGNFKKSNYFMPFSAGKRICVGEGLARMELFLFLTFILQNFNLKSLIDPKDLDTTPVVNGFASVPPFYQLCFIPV
% is set by controls: 0 for no effect and ±100 for the full control effect.

Compound | activity, negative = inhibition | AC50
NC(N)=NC(=O)Cc1c(Cl)cccc1Cl | – | inactive and 251 nM (active)
COc1ccc2c(=O)cc(-c3ccncc3)oc2c1OC | – | 1.58 µM (active)
CCCCn1nnnc1SCC(=O)N1CCCC1 | – | 25.1 µM (active)
COc1ccc(-c2nc3cnc(N4CCN(C)CC4)nc3n(CCc3ccccc3)c2=O)cc1 | – | inactive
CCOC(=O)c1cnc(-c2ccccc2)nc1Oc1ccc(Cl)cc1 | – | inactive
COc1cc(OC)c(NC(=S)Nc2cccc(C(C)=O)c2)cc1Cl | – | 3.16 µM (active)
CCOC(=O)c1c(NC(=O)c2ccc(S(=O)(=O)N3CCOCC3)cc2)sc2c1CCN(C)C2 | – | inactive
Fc1cccc(/C=N\N=C/c2cccc(F)c2)c1 | – | inactive
CCOC(=O)CSC1=NC(=O)/C(=C\c2ccc(OC(C)=O)cc2)S1 | – | 15.8 µM (active)
COc1ccc(NC(=O)c2cc3n(n2)C(C(F)(F)F)CC(c2ccc4c(c2)OCO4)N3)cc1OC (centres undefined) | – | inactive
O=C(NC1CCCCC1)C(Cc1ccccc1)N1C(=O)C2C3CCC(C3)C2C1=O (centres undefined) | – | 11.2 µM (active)
CCOC(=O)CSc1nc2ccccc2c(=O)n1CC1CCC(C(=O)NCc2ccco2)CC1 (centres undefined) | – | 7.08 µM (active)
Cc1cnc(CNc2cc(-c3ccccc3CN(C)C)ncn2)cn1 | – | inactive
O=C(CSC1=NCCS1)N1CCN(c2ccc(Cl)cc2)CC1 | – | 3.55 µM (active)
CCOC(=O)c1c(C)oc2c1cc(O)c1ccccc12 | – | 3.55 µM (active)
CN(C)c1ccc(-c2cncnc2Nc2ccccc2)cc1 | – | 0.316 µM (active)
O=C(O)CCCc1ccc2ccccc2c1 | 0.826% [at 11.4 µM] (inactive) | –
CN(C)Cc1ccccc1-c1cc(N(C)Cc2ccco2)ncn1 | – | inactive
COC(=O)C1=C(C)C(c2ccc(OC)cc2)NC(=S)N1 (centres undefined) | – | 14.1 µM (active)
CCOC(=O)Oc1c(OC)cc(C(=O)O[C@H]2C[C@H]3CN4CCc5c([nH]c6cc(OC)ccc56)[C@@H]4C[C@H]3[C@@H](C(=O)OC)[C@@H]2OC)cc1OC | – | inactive
O=C(NCc1ccco1)C(c1ccccc1)N(C(=O)Cc1cccs1)c1ccccc1F (centres undefined) | – | 3.16 µM (active)

Compound | activity, negative = inhibition | AC50
CCC(C(=O)N1CCOCC1)n1c(C(=O)OC)cc2occc21 (centres undefined) | – | 5.01 µM (active)
O=C(NNS(=O)(=O)c1ccc(Cl)cc1)c1cnn(-c2ccccc2)c1-n1cccc1 | – | 1.12 µM (active)
CC(C)(S)[C@H](N)C(=O)O | 4.04% [at 11.4 µM] (inactive) | –
COc1cccc(-c2nccc(NCc3ccc(OC)cc3OC)n2)c1 | – | 2.51 µM (active)
N=C(N)SCc1cccc(-c2nc3ccccc3c(=O)o2)c1 | 16.9% [at 11.4 µM] (inactive) | –
COc1ccc(Oc2ncc3nc(-c4ccc(F)cc4)c(=O)n(Cc4cccs4)c3n2)cc1 | – | inactive
CN(Cc1n[nH]c(=S)n1C)S(=O)(=O)c1ccccc1 | – | inactive
CC(C)(C)NC(=O)CSc1nnc(Cc2ccc3c(c2)OCO3)n1C1CCCCC1 | – | inactive
COc1ccccc1CN1CC2(CCN(S(C)(=O)=O)CC2)C1 | – | inactive
COc1ncc2nc(-c3cc(F)cc(F)c3)c(=O)n(C3CC3)c2n1 | – | inactive
COc1cccc(CSCC(=O)O)c1 | -7.72% [at 11.4 µM] (inactive) | –
C[N+]1(CCOc2ccc([N+](=O)[O-])cc2)CCOCC1 | – | inactive
C[C@@H](CSC(=N)N)C(N)=O | 27.2% [at 11.4 µM] (inactive) | –
O=C(Cn1nc(C(F)F)cc1C(F)F)N/N=C/c1ccc2c(c1)OCO2 | – | 1.58 µM (active)
O=C(CN1CCCC1)N/N=C/c1ccc(-c2cccc(Cl)c2)o1 | – | 22.4 µM (active)
COc1ccc(OC)c2[nH]c(=O)c(CCNS(=O)(=O)c3ccc(C)cc3)cc12 | – | 15.8 µM (active)
Cc1ccccc1S(=O)(=O)O[C@@H]1NS(=O)(=O)c2ccccc21 | 24% [at 11.4 µM] (inactive) | –
CC(N)=NCCCC[C@H](N)C(=O)O | – | inactive
NS(=O)(=O)c1ccc(N=Nc2ncccc2O)cc1 | -17% [at 11.4 µM] (inactive) | –
CC(C)[C@H](NC(=O)OCc1ccccc1)C(=O)N[C@H](C=O)Cc1ccccc1 (Cbz-Val-Phe-aldehyde) | – | inactive
CSCC[C@H](C=O)NC(=O)[C@H](CC(C)C)NC(=O)[C@H](CC(C)C)NC(C)=O (Ac-Leu-Leu-[dM]-aldehyde) | – | inactive

Compound | activity, negative = inhibition | AC50
Clc1ccc2c(c1)C=Nc1c(NCc3ccccc3)ncnc1O2 | – | inactive
Cc1ccc(-c2c3c(nc4sc(C(N)=O)c(N)c24)CCC3)cc1 | – | 14.1 µM (active)
N.N.O=C(O)C1(C(=O)O)CCC1.[Pt] | – | 3.98 µM (active)
N#Cc1cccc(NC(=O)N2CC[C@@]3(CCCNC3)C2)c1 | – | inactive
Cc1cc2nc3[nH]c4c(Cl)cc(Cl)cc4c3nc2cc1C | 32.6% [at 11.4 µM] (inactive) | –
Cn1c(=O)c(-c2ccc(Cl)cc2)nc2cnc(OCc3ccccc3)nc21 | – | inactive
O=C(CCc1ccc(S(=O)(=O)NC2CCCCC2)cc1)N(Cc1ccccc1)Cc1ccccc1 | – | 1.41 µM (active)
COc1ccc(CNc2nc(-c3ccc(C(=O)N(C)C)cc3)nc3ccccc23)c(OC)c1 | – | 15.8 µM (active)
N#Cc1cccc(C(c2nnnn2C2CCCC2)N2CCCCCC2)c1 (centres undefined) | – | 5.62 µM (active)
Cn1c(=O)c(-c2cccs2)nc2cnc(N3CCNCC3)nc21 | – | inactive
Cc1cccc(C)c1NC(=O)Nc1ccc(S(N)(=O)=O)cc1 | 23.1% [at 11.4 µM] (inactive) | –
O=C(NNc1nc2ccccc2s1)c1ccccc1F | – | 11.2 µM (active)
COC(=O)CCC(NC(=O)OCc1ccccc1)C(=O)NC(CC(C)C)C(=O)OC (centres undefined) (Cbz-Glu(OMe)-Leu-OMe; configuration not given here) | – | 11.2 µM (active)
COc1ccc(CCNC(=O)C2CCN(S(=O)(=O)N3CC(C)CC(C)C3)CC2)cc1OC (centres undefined) | – | 14.1 µM (active)
ClC(=Nc1cccc2ccccc12)N(c1ccccc1)c1ccccc1 | – | 2.51 µM (active)
COc1cccc(-c2nnc3n2N=C(C(C)(C)C)CS3)c1 | – | 2.82 µM (active)
NCCC(=O)O | – | inactive
O=C(Nc1ccc2c(c1)OCCO2)c1cc2sccc2n1Cc1ccccc1 | – | 3.16 µM (active)
COc1ccccc1-c1cc(Nc2ccn[nH]2)ncn1 | – | 6.31 µM (active)
CC(C)c1ccc(CN(C(=O)C2COc3ccccc3O2)C2CCS(=O)(=O)C2)cc1 (centres undefined) | – | 10 µM (active)
N#CCCn1c(=O)c(-c2ccc(F)cc2)nc2cnc(OCc3ccccc3)nc21 | – | inactive

Compound | activity, negative = inhibition | AC50
N/C(=N\OC(=O)Cc1ccc(Cl)cc1)c1cccnc1 | – | 15.8 µM (active)
CCNc1ncc2nc(-c3ccc(F)cc3)c(=O)n(CCC#N)c2n1 | – | inactive
C/C(=N\NC(=O)CC1N=C(Cc2ccccc2)NNC1=O)c1ccc(Cl)cc1Cl (centres undefined) | – | 28.2 µM (active)
C=CCSC[C@@H]1Nc2cc(Cl)c(S(N)(=O)=O)cc2S(=O)(=O)N1 | 7.79% [at 25.6 µM] (inactive) | –
COc1ccc2cc3cc(C(=O)Nc4ccc5c(c4)OCO5)oc3nc2c1 | – | 7.08 µM (active)
Cc1ccccc1C(=O)N/N=C/c1ccncc1 | – | 39.8 µM (active)
FC(F)(F)c1cccc(N2CCN(CC3CC4C=CC3C4)CC2)c1 (centres undefined) | – | 8.91 µM (active)
Cc1nc2cnc(Nc3ccccc3)nc2n(CCc2ccccc2)c1=O | – | inactive
COc1ccc(NC(=O)CCNS(=O)(=O)c2ccc3c(c2)CCC(=O)N3)cc1 | – | inactive
COc1cc2c3cc1Oc1c(OC)c(OC)cc4c1[C@@H](Cc1ccc(O)c(c1)Oc1ccc(cc1)C[C@@H]3N(C)CC2)CN(C)C4 | -44.9% [at 11.4 µM] (inactive) | –
CCOc1ccc(C(F)(F)F)cc1NC(C)=O | – | 28.2 µM (active)
C=CC[C@@H]1C=C[C@H](O/N=C(\C)CCN2CCCCc3nc(C)c(C)cc32)[C@H](CO)O1 | 21.2% [at 11.4 µM] (inactive) | –
COc1ccccc1N1CCN(CCCCNC(=O)c2ccc(-c3ccc(C(C)=O)cc3)cc2)CC1 | – | 15.8 µM (active)
Cc1nc(-c2cccnc2)sc1C(=O)Nc1ccc(Cl)cc1 | – | 11.2 µM (active)
CN1C[C@H](c2ccccc2)C(O)([C@]2(c3ccccc3)CN(C)C[C@@H](c3ccccc3)C2=O)[C@H](c2ccccc2)C1 (some centres undefined) | 7.29% [at 11.4 µM] (inactive) | –
CCS(=O)(=O)c1ccc2oc(Nc3cc(C)cc(C)c3)nc2c1 | – | 11.2 µM (active)
CCOc1ccc(C(=O)Nc2cnn(Cc3ccc(Cl)c(Cl)c3)c2)cc1 | – | 3.55 µM (active)
Cc1ccccc1CNc1ncnc2c1ncn2[C@@H]1O[C@@H](CO)[C@H](O)[C@@H]1O | – | inactive
Cc1ccc(C(=O)O/N=C/c2c(Cl)n(C)c3ccccc23)cc1 | – | inactive
CC(C)(CC(=O)N1CCN(c2ccc(Cl)cc2)CC1)CC1=NS(=O)(=O)c2ccccc2N1 | – | 7.94 µM (active)
CCCCN(C)Cc1c(C)[nH]c2ccc(Cl)cc2c1=O | – | inactive
